From the supplement of paper PMC11732987, “Enantioselective OTUD7B fragment discovery through chemoproteomics screening and high-throughput optimisation” (Communications Chemistry, 2025)
Unmarked numbers belong to inactive results.

Key:
Assay in all cases: log2 ratio of Biotin-Ahx-Ub-VS probe labelling (fragment/DMSO); higher = less target engagement (more negative = stronger competition), active = hit call of the paper (q ≤ 0.05, log2 ratio ≤ -1)
Conditions in all cases: compound concentration: 200 uM; treatment time: 3 h
USP9X = USP9X (UniProt Q93008)
In short: (§1)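 Using Biotin-Ahx-Ub-VS at 0.5 µM final for 1 h, DUBs were labelled in HEK293T lysate (495 µg per sample) that had first been treated in triplicate with fragment at 200 µM or vehicle for 3 h. NeutrAvidin enrichment, LysC and trypsin digestion and diaPASEF LC-MS/MS followed. Spectronaut label-free quantities were global-median-normalised. Values are average log2 fragment/vehicle ratios by unpaired t-test, using proteins with ≥2 unique peptides.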

UniProt O00487 = molecular target: UniProt O00487
UniProt O00487, sequence (O00487 whole entry): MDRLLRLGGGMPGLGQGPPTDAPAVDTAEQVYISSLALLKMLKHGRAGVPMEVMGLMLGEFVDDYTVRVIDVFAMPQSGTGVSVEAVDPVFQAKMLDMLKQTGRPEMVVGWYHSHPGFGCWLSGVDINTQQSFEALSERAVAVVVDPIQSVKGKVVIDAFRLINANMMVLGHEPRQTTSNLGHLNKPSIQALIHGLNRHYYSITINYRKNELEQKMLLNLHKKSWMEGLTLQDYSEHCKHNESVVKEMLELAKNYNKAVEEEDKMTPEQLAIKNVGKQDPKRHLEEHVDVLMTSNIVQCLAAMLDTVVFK
In short: as §1

UniProt O00507 = molecular target: UniProt O00507
UniProt O00507, sequence (O00507 whole entry): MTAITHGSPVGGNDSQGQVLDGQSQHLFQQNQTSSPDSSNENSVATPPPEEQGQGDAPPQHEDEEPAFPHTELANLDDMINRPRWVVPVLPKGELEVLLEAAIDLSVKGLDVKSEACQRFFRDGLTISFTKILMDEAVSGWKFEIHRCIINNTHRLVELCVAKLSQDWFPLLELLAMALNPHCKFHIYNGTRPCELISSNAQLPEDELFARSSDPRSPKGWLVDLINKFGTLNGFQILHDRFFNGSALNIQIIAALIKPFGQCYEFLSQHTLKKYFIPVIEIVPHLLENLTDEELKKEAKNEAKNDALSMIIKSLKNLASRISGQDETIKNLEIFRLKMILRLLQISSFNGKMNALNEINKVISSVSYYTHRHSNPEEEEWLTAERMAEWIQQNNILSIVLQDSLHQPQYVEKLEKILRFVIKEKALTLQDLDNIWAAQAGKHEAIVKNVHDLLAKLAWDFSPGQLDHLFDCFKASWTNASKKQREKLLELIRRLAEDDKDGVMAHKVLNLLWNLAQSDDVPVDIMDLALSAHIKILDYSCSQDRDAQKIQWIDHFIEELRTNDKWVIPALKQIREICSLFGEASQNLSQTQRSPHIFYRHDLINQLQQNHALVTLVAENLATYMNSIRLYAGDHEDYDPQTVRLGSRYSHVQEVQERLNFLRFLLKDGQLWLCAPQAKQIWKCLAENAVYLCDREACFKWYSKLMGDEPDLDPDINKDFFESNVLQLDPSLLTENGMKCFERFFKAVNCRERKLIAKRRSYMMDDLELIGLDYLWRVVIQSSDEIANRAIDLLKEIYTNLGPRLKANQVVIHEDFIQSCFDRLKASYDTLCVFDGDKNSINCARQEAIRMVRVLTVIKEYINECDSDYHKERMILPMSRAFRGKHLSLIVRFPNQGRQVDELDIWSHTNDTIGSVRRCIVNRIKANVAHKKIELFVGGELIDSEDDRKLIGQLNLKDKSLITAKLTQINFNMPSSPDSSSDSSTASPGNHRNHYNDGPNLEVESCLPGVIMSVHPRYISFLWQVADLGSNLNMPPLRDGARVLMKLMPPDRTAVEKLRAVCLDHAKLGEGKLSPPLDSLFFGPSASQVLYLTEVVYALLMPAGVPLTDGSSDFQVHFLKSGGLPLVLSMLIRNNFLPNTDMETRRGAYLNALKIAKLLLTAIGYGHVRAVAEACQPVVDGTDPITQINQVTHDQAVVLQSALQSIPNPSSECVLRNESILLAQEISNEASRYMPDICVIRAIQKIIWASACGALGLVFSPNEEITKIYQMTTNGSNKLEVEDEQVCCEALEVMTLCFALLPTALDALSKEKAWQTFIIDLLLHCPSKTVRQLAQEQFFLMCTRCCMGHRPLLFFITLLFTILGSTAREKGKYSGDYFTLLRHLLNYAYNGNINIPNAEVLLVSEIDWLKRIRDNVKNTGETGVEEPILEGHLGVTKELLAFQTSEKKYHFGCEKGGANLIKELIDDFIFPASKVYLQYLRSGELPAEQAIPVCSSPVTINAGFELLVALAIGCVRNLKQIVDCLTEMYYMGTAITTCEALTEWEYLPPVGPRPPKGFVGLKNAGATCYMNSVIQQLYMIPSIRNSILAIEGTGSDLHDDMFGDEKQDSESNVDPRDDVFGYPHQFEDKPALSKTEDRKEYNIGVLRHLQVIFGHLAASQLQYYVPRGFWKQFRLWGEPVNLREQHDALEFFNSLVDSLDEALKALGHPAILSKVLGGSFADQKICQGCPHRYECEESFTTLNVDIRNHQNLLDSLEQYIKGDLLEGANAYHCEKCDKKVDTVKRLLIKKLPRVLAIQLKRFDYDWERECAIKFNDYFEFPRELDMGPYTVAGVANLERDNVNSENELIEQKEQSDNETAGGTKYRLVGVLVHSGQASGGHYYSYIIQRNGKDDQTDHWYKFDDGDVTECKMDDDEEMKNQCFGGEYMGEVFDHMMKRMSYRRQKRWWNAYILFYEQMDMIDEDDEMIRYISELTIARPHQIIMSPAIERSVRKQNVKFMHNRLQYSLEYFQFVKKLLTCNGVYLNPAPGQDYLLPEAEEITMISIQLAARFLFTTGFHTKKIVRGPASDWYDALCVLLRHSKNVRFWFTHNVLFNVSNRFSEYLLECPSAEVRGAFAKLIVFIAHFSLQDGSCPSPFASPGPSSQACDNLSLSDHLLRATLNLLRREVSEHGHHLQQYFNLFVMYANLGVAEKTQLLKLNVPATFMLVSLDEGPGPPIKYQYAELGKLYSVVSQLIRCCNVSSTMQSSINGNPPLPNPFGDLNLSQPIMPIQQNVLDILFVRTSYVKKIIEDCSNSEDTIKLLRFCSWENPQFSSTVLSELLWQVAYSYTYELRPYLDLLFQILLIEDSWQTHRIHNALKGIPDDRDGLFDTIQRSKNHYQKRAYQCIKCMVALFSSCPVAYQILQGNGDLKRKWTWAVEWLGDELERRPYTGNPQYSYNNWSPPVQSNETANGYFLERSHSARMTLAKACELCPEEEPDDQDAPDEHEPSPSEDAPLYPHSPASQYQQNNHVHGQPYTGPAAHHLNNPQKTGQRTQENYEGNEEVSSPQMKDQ
In short: as §1

UniProt P51784 = molecular target: UniProt P51784
UniProt P51784, sequence (P51784 whole entry): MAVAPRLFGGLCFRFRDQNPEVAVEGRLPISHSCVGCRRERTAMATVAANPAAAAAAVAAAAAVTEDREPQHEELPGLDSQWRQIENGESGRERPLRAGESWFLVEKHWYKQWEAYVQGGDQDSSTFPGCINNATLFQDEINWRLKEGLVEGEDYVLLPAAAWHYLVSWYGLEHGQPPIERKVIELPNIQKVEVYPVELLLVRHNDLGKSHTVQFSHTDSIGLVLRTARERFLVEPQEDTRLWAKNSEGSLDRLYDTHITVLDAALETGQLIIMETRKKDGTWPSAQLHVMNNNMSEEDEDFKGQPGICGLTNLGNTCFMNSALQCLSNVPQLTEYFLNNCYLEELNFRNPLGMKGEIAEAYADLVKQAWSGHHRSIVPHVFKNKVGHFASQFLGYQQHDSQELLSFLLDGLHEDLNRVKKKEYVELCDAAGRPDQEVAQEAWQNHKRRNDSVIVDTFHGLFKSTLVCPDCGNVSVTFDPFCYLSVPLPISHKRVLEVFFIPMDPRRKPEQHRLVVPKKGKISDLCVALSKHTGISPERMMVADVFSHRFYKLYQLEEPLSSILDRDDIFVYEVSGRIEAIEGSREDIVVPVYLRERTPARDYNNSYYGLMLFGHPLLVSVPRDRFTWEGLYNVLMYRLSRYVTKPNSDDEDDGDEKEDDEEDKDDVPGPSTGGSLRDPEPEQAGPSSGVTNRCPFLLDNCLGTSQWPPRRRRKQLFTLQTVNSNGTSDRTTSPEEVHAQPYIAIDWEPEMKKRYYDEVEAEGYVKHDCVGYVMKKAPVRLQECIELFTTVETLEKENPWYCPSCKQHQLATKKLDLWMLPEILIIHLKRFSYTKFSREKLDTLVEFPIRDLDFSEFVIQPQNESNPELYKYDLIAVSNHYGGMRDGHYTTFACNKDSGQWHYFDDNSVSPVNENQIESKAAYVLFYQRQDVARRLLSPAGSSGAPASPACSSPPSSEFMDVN
In short: as §1

UniProt Q5T2D3 = molecular target: T1, UniProt Q5T2D3
T1 sequence (whole entry): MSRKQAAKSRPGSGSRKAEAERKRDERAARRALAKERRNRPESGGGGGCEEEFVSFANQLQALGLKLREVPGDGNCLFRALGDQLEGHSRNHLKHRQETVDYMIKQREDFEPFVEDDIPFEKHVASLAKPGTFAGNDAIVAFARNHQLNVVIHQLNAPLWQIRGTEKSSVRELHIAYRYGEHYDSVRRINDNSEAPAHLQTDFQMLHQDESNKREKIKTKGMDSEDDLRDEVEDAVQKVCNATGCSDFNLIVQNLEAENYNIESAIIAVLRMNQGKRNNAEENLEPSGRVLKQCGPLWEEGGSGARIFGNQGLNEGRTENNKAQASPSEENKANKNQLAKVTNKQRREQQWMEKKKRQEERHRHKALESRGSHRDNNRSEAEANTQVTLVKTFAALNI
In short: as §1

UniProt Q8TE49 = molecular target: T2, UniProt Q8TE49
T2 sequence (whole entry): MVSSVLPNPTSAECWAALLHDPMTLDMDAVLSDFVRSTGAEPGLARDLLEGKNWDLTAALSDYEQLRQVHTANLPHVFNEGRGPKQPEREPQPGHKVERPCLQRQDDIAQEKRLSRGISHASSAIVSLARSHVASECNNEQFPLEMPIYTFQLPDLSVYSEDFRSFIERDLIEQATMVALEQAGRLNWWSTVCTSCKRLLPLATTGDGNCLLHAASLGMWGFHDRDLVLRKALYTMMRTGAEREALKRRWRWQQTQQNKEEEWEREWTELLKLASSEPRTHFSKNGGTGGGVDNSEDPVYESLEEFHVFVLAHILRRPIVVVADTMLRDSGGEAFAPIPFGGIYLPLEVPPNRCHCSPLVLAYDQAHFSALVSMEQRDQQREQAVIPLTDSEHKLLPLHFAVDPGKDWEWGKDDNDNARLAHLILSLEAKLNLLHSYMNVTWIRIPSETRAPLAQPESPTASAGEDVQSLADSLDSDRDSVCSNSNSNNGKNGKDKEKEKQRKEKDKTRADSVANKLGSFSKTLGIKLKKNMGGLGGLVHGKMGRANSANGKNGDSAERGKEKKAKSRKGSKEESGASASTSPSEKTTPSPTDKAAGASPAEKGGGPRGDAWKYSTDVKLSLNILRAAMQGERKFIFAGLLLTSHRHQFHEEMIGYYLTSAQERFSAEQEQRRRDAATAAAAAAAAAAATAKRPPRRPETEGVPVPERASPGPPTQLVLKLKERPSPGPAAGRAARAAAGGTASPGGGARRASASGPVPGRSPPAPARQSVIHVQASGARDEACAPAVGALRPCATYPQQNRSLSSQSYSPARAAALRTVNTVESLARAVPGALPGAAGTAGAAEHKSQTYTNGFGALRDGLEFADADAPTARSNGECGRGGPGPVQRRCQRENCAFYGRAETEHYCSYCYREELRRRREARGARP
In short: as §1

UniProt Q9P2H5 = molecular target: T3, UniProt Q9P2H5
T3 sequence (whole entry): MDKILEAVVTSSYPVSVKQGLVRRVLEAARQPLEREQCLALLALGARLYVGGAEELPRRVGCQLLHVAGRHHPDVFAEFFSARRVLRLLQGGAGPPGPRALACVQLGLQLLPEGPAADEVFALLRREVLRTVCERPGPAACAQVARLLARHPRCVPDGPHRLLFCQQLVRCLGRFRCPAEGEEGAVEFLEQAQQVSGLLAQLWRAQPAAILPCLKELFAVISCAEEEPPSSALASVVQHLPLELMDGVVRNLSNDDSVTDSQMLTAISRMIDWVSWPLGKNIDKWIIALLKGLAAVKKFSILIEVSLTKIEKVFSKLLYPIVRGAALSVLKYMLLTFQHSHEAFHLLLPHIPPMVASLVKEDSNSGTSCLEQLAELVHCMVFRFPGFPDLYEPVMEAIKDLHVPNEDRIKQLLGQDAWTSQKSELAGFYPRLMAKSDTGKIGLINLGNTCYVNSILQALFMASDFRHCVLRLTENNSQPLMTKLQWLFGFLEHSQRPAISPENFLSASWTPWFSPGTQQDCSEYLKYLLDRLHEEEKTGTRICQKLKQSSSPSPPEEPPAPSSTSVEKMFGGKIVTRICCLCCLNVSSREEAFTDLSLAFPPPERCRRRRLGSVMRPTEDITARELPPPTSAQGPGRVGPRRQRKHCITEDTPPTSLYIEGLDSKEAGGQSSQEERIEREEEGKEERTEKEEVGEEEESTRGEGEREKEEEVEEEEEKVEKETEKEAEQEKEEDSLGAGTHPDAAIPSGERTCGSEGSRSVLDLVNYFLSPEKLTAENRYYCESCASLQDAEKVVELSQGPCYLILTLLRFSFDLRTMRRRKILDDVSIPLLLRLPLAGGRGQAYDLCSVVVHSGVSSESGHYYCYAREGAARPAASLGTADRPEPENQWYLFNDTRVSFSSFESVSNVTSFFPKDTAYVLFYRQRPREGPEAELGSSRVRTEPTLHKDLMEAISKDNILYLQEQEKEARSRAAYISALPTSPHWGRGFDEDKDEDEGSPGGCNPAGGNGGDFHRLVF
In short: as §1

UniProt Q9UGI0 = molecular target: T4, UniProt Q9UGI0
T4 sequence (whole entry): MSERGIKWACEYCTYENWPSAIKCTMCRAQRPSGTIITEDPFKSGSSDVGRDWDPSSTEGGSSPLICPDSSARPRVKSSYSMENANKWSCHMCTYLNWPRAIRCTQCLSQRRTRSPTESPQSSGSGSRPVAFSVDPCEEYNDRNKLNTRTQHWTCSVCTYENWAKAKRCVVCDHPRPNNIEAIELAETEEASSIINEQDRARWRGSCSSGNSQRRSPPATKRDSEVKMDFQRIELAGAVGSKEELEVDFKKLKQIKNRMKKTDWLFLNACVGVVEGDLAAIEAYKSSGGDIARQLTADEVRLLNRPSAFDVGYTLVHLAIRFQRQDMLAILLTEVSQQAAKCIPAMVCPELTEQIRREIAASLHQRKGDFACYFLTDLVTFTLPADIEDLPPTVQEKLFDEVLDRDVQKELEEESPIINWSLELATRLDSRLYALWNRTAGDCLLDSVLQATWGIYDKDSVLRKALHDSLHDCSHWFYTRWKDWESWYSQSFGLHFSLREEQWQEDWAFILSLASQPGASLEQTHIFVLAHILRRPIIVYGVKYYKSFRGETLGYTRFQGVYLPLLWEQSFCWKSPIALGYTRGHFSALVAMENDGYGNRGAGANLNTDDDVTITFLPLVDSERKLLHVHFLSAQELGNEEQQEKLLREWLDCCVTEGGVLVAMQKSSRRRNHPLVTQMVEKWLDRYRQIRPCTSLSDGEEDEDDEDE
In short: as §1

YOD1 = molecular target: T5, YOD1 (UniProt Q5VVQ6)
T5 sequence (whole entry): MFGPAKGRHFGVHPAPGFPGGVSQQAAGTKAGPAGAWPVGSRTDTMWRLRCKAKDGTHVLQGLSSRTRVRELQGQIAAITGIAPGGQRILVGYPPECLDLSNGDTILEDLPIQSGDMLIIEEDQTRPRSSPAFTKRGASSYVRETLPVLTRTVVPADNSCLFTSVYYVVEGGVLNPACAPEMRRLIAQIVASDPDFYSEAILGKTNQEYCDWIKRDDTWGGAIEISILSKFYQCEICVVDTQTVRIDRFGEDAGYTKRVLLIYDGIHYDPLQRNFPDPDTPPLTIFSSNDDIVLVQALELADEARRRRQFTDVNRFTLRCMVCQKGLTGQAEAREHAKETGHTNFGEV
In short: as §1

Q: For CN(CCc1ncc(Br)cn1)C(=O)CCl.Cl, which “log2 ratio of Biotin-Ahx-Ub-VS probe labelling” value (“log2 ratio” for short) (USP9X) is on record?
A: -0.319

Q: What about the “log2 ratio” value (UniProt O00487) of the same compound?
A: -0.0172

Q: What about the “log2 ratio” value (UniProt O00507) of the same compound?
A: -0.225

Q: What about the “log2 ratio” value (UniProt P51784) of the same compound?
A: -0.0725

Q: What about the “log2 ratio” value (UniProt Q5T2D3) of the same compound?
A: -0.508

Q: What about the “log2 ratio” value (UniProt Q8TE49) of the same compound?
A: -1.75 (active)

Q: What about the “log2 ratio” value (UniProt Q9P2H5) of the same compound?
A: -0.437

Q: What about the “log2 ratio” value (UniProt Q9UGI0) of the same compound?
A: -0.752

Q: What about the “log2 ratio” value (YOD1) of the same compound?
A: 0.0394
